# Measured values from PubChem BioAssay (EPA / NIEHS).
# Results filed as inconclusive are left out. The source made the active and inactive calls. Rule for the calls, unless noted: active = hit-call score of the fitted dose curve at least 0.9, where 1 is the maximum; inconclusive = response in the unintended direction; inactive = score below 0.9.
# Molecular target: X-box-binding protein 1 (Homo sapiens) (UniProt P17861)
# Experiment: ATG_Xbp1_CIS: Attagene CIS-FACTORIAL HepG2 Assay for human X-box Binding Protein 1 (XBP1) (AID 2282972; active = hit-call score of the fitted dose curve at least 0.9, where 1 is the maximum; inactive = score below 0.9)
# Conditions: HepG2 XBP1 cis-element reporter, Attagene multiplex; actives raise or lower the signal
# Method in brief: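 HepG2 cells transiently transfected with cis-regulated multiple reporter transcription units; endogenous transcription factor activity measured 24 hours after chemical dosing. Reporter mRNA quantified by RT-PCR, 6-FAM primer extension, HpaI digestion and capillary electrophoresis; bidirectional fitting versus DMSO.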
# X-box-binding protein 1 (Homo sapiens), sequence (P17861 whole entry, looked up): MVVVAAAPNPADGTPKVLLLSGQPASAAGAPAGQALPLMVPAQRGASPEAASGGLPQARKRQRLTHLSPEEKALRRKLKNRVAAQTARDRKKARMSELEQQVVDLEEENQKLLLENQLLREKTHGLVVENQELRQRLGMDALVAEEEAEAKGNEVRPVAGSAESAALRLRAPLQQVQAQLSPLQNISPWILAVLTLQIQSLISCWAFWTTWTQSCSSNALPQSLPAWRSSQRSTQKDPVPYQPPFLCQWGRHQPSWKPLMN
Structure (SMILES),outcome,AC50
N#CCc1ccc(Cl)cc1,inactive,
Clc1ccc(C2(Cn3cncn3)CC(Br)CO2)c(Cl)c1 (stereo not given),inactive,
CCOC(=O)/C=C(C)/C=C/C[C@@H](C)CCCC(C)C,inactive,
Clc1nc(Cl)nc(Cl)n1,inactive,
Cc1cc(=O)[nH]o1,inactive,
CC1(C)Cc2cccc(O)c2O1,inactive,
CC(C)(C)CC(C)(C)c1ccc(O)cc1,inactive,
CC1CN1P(=O)(N1CC1C)N1CC1C (stereo not given),inactive,
CCC(C)c1cccc(C(C)CC)c1O (stereo not given),inactive,
COC(=O)Cc1ccccc1,inactive,
ClCc1cccnc1,,58.1 µM (active)
CNC,inactive,
C=C(C)C#N,inactive,
CC(C)CCCCCCOC(=O)c1ccccc1C(=O)OCCCCCCC(C)C,inactive,
Oc1cccc2cccnc12,inactive,
Clc1ccc(COC(Cn2ccnc2)c2ccc(Cl)cc2Cl)cc1 (stereo not given),inactive,
N#CCCO,inactive,
CCC(=O)C(CC(C)N(C)C)(c1ccccc1)c1ccccc1 (stereo not given),inactive,
COP(=S)(OC)Oc1cc(Cl)c(Cl)cc1Cl,inactive,
O=C(NCO)NCO,inactive,

Structure (SMILES),outcome,AC50
NC(=S)Nc1ccccc1,inactive,
OCC(O)CCl (stereo not given),inactive,
CCOP(=O)(CN(CCO)CCO)OCC,inactive,
N#Cc1ccccn1,inactive,
C[C@H]1CCCC(=O)CCC/C=C/c2cc(O)cc(O)c2C(=O)O1,inactive,
OCc1ccco1,inactive,
Nc1ccc(N=Nc2ccc(-c3ccc(N=Nc4c(S(=O)(=O)O)cc5cc(S(=O)(=O)O)c(N=Nc6ccccc6)c(O)c5c4N)cc3)cc2)c(N)c1,inactive,
Cl/C=C/Cl,inactive,
CCOP(=S)(OCC)Oc1nc(Cl)c(Cl)cc1Cl,,100 µM (active)
Cc1ccccc1C(=O)Nc1cccc(OC(C)C)c1,inactive,
C=CCc1ccc(OC)cc1,inactive,
COP(=S)(OC)Oc1ccc(Sc2ccc(OP(=S)(OC)OC)cc2)cc1,,6.02 µM (active)
COc1ccc(C=O)cc1,inactive,
CCNc1nc(NC(C)(C)C)nc(SC)n1,inactive,
CCCCCCCCCl,inactive,
O=C(OC1CCCCC1)c1ccccc1C(=O)OC1CCCCC1,inactive,
CCC1(c2ccc(N)cc2)CCC(=O)NC1=O (stereo not given),inactive,
N#CN=C(N)N,inactive,
c1cc[c]([Hg][c]2ccccc2)cc1,,18.7 µM (active)

# Tested on: not listed separately
# Experiment: ATG_GAL4_TRANS: Attagene TRANS-FACTORIAL HepG2 Assay for GAL4 (Internal Marker) (AID 2282976)
# Conditions: HepG2 Attagene TRANS GAL4 internal marker reporter
# Method in brief: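 RT-PCR/capillary electrophoresis readout of reporter mRNA. HepG2, transient MRTU transfection (GAL4-UAS reporters), 24 h compound exposure. Background-control endpoint, positive direction vs DMSO baseline.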
row,Structure (SMILES),outcome
1,N#CCc1ccc(Cl)cc1,inactive
2,CCOC(=O)/C=C(C)/C=C/C[C@@H](C)CCCC(C)C,inactive
3,Clc1nc(Cl)nc(Cl)n1,inactive
4,Cc1cc(=O)[nH]o1,inactive
5,CC1(C)Cc2cccc(O)c2O1,inactive
6,CNC,inactive
7,C=C(C)C#N,inactive
8,N#CCCO,inactive
9,O=C(NCO)NCO,inactive
10,NC(=S)Nc1ccccc1,inactive
11,OCC(O)CCl (stereo not given),inactive
12,N#Cc1ccccn1,inactive
13,C=CCc1ccc(OC)cc1,inactive
14,CCC1(c2ccc(N)cc2)CCC(=O)NC1=O (stereo not given),inactive
15,N#CN=C(N)N,inactive

# Molecular target: Glucocorticoid receptor (Homo sapiens) (UniProt P04150)
# Sequence (P04150 whole entry, looked up): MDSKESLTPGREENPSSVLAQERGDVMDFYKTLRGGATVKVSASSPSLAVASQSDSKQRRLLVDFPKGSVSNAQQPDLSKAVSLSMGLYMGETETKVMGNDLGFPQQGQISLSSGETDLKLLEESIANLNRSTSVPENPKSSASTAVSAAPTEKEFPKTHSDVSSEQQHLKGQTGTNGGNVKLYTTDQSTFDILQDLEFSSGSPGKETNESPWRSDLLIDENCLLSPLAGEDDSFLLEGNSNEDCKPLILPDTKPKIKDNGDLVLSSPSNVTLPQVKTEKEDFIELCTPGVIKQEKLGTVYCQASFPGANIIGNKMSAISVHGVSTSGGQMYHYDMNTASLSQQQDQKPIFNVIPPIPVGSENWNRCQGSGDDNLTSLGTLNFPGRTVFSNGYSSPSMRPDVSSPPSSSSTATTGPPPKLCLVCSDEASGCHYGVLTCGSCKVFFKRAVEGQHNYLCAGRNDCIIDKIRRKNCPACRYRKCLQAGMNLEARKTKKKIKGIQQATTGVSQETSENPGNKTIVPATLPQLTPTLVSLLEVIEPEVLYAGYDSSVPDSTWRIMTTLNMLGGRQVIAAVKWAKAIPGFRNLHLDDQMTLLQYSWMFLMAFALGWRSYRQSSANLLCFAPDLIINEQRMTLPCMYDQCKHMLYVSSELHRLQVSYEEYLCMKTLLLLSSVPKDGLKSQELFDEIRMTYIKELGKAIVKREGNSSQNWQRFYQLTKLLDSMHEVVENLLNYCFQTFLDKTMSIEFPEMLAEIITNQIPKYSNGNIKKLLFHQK
# Experiment: ATG_GR_TRANS: Attagene TRANS-FACTORIAL HepG2 Assay for human Glucocorticoid Receptor (GR) (AID 2282978);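 note: activators score as hits since higher reporter transcript over DMSO is fitted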
# Conditions: HepG2 Attagene TRANS GR reporter, mRNA transcription
# Method in brief: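 Multiplexed TRANS reporter system, HepG2; 24 h exposure; RNA → oligo(dT) RT → reporter-specific PCR → 6-FAM primer extension → HpaI cut → CE fluorescence. Gain-of-signal vs DMSO.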
row,Structure (SMILES),outcome
1,Clc1ccc(C2(Cn3cncn3)CC(Br)CO2)c(Cl)c1 (stereo not given),inactive
2,Clc1nc(Cl)nc(Cl)n1,inactive
3,Cc1cc(=O)[nH]o1,inactive
4,COC(=O)Cc1ccccc1,inactive
5,Clc1ccc(COC(Cn2ccnc2)c2ccc(Cl)cc2Cl)cc1 (stereo not given),inactive
6,CCC(=O)C(CC(C)N(C)C)(c1ccccc1)c1ccccc1 (stereo not given),inactive
7,COP(=S)(OC)Oc1cc(Cl)c(Cl)cc1Cl,inactive
8,CCOP(=S)(OCC)Oc1nc(Cl)c(Cl)cc1Cl,inactive
9,CCNc1nc(NC(C)(C)C)nc(SC)n1,inactive

# Molecular target: Bile acid receptor (Homo sapiens) (UniProt Q96RI1)
# Sequence (Q96RI1 whole entry, looked up): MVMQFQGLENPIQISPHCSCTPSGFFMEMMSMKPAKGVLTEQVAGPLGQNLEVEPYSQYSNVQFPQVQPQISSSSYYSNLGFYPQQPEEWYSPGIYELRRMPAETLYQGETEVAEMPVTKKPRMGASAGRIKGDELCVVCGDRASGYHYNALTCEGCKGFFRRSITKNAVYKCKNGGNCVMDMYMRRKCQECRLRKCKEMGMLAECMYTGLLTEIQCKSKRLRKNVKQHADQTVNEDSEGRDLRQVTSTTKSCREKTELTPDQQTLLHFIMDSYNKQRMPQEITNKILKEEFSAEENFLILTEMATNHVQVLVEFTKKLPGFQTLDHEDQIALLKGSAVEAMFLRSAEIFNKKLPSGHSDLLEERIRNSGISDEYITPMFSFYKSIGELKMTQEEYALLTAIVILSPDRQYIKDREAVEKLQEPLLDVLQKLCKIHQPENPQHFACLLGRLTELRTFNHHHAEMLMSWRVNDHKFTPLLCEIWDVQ
# Experiment: ATG_FXR_TRANS: Attagene TRANS-FACTORIAL HepG2 Assay for Farnesoid X Receptor (FXR) (AID 2282979);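 note: hits raise reporter mRNA above DMSO so AC50 marks FXR activation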
# Conditions: HepG2 Attagene TRANS FXR-GAL4 reporter transcription
# Method in brief: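 Read-out: fluorescent reporter transcripts quantified by capillary electrophoresis after RT-PCR of total RNA. Source cells were HepG2 transiently carrying chimeric NR-GAL4 plus GAL4-UAS reporter units, dosed 24 h. Activity fitted upward relative to DMSO baseline.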
row,Structure (SMILES),outcome
1,CC(C)(C)CC(C)(C)c1ccc(O)cc1,inactive
2,ClCc1cccnc1,inactive
3,CCOP(=S)(OCC)Oc1nc(Cl)c(Cl)cc1Cl,inactive
4,CCNc1nc(NC(C)(C)C)nc(SC)n1,inactive
5,O=C(OC1CCCCC1)c1ccccc1C(=O)OC1CCCCC1,inactive
6,CCC1(c2ccc(N)cc2)CCC(=O)NC1=O (stereo not given),inactive
7,N#CN=C(N)N,inactive
8,c1cc[c]([Hg][c]2ccccc2)cc1,inactive

# Molecular target: Oxysterols receptor LXR-alpha (Homo sapiens) (UniProt Q13133)
# Sequence (Q13133 whole entry, looked up): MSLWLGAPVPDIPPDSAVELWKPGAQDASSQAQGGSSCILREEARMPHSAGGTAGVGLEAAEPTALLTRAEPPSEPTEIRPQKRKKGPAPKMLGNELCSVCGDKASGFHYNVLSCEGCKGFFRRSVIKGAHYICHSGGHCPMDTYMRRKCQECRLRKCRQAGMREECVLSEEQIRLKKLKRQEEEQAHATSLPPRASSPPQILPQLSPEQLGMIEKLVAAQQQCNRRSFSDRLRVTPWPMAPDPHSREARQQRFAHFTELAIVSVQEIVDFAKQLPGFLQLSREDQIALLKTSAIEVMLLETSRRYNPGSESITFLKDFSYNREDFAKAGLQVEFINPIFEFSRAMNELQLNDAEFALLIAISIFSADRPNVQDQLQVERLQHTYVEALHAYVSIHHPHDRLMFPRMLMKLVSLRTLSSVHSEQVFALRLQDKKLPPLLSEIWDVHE
# Experiment: ATG_LXRa_TRANS: Attagene TRANS-FACTORIAL HepG2 Assay for human Liver X Receptor alpha (LXRa) (AID 2282980)
# Conditions: HepG2 Attagene TRANS reporter, LXRa transactivation
# Method in brief: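 Read-out: reporter transcript levels by RT-PCR plus capillary electrophoresis, fluorescence intensity. Transiently transfected HepG2, exogenous NR-GAL4 chimera, GAL4-UAS reporters; 24 h compound exposure. Activity = increase over DMSO negative control.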
Structure (SMILES),outcome,AC50
N#CCc1ccc(Cl)cc1,inactive,
CC1(C)Cc2cccc(O)c2O1,inactive,
CC(C)(C)CC(C)(C)c1ccc(O)cc1,inactive,
CC1CN1P(=O)(N1CC1C)N1CC1C (stereo not given),inactive,
CCC(C)c1cccc(C(C)CC)c1O (stereo not given),,14.3 µM (active)
COC(=O)Cc1ccccc1,inactive,
ClCc1cccnc1,inactive,
C=C(C)C#N,inactive,
CC(C)CCCCCCOC(=O)c1ccccc1C(=O)OCCCCCCC(C)C,inactive,
Oc1cccc2cccnc12,inactive,
N#CCCO,inactive,
CCC(=O)C(CC(C)N(C)C)(c1ccccc1)c1ccccc1 (stereo not given),inactive,
COP(=S)(OC)Oc1cc(Cl)c(Cl)cc1Cl,inactive,
N#Cc1ccccn1,inactive,
C[C@H]1CCCC(=O)CCC/C=C/c2cc(O)cc(O)c2C(=O)O1,inactive,
OCc1ccco1,inactive,
Nc1ccc(N=Nc2ccc(-c3ccc(N=Nc4c(S(=O)(=O)O)cc5cc(S(=O)(=O)O)c(N=Nc6ccccc6)c(O)c5c4N)cc3)cc2)c(N)c1,inactive,
Cc1ccccc1C(=O)Nc1cccc(OC(C)C)c1,inactive,
C=CCc1ccc(OC)cc1,inactive,
COP(=S)(OC)Oc1ccc(Sc2ccc(OP(=S)(OC)OC)cc2)cc1,inactive,
COc1ccc(C=O)cc1,inactive,
CCNc1nc(NC(C)(C)C)nc(SC)n1,inactive,
CCCCCCCCCl,inactive,
N#CN=C(N)N,inactive,
